Compound activity deposited in PubChem by several laboratories.
PAX8 reporter – PAX8 transcriptional activity inhibition; 1.2% of 360,000 active; inhibition, % at 12.6 µM; RMG-I TPO-luciferase reporter, SteadyGlo, 24 h;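 active = mean replicate inhibition at least 60% with every replicate also reaching 60%; inconclusive = only one of the two criteria is met; inactive = mean below 60% and not all replicates reaching 60%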;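 note: luciferase light reporting Pax8 driven TPO promoter activity; plate controls were median of neutral control wells for no effect and mitoxantrone controls for full effect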
TROY NFkB inh – inhibitors of TROY-dependent NF-kB signaling; Q293 LMP1-TROYcd NF-kB luciferase reporter, 4 h; inhibition, % at 10 µM; 0.98% of 360,000 active; AID 1347056;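 active = compounds whose plate-normalised and pattern-corrected inhibition of the luciferase reporter signal at the single screening dose is 50% or more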
TWEAK Fn14 block – TWEAK-Fn14 signaling inhibition; 2% of 360,000 active; inhibition, % at 10 µM; TWEAK-stimulated Fn14 reporter cells, luciferase luminescence, 8 h; in the data active = inhibition above about 50%
LGR2 antag – blocks bursicon-induced cAMP signaling via Drosophila LGR2; 0.35% of 380,000 active; inhibition, % at 9.99 µM; HEK293 LGR2, CRE-luciferase, bursicon-stimulated, 4 h; AID 720647;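 active = drop in luminescence signal, shown as inhibition above about 50% in the replicate tests, limit read from the data, passing the limit was not always enough; inconclusive = probably only some replicates passing the limit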;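 note: agonist challenge used bursicon conditioned medium at about half maximal strength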
LMP1 NFkB inh – reduces LMP1-driven NF-kappaB luciferase signal. LMP1-induced NF-kappaB luciferase reporter cells, luminescence. inhibition, % at 12.5 µM. 0.69% of 350,000 active; in the data active = inhibition above about 41%; inconclusive = no clear call, values can overlap the other calls;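 note: 0% = neutral control wells and 100% = reference inhibitor control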
EWS-Fli inh – inhibitors of EWS/Fli oncoprotein transcriptional activity. A673 NR0B1-luciferase reporter, viability-normalised. inhibition, % at 12.6 µM. 0.67% of 350,000 active. AID 651661;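 active = mean inhibition of at least 50% after viability correction, with every replicate also passing that limit; inconclusive = mean reaches 50% but only one of two replicates passes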;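 note: firefly luciferase signal divided by Alamar Blue viability fluorescence both relative to DMSO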
Active calls of the source: *; ? = inconclusive; / = no result given. Only some compounds are listed: those with a hit (about 3.1% of all), similar ones and a draw of the others.

SMILES	PAX8 reporter	TROY NFkB inh	TWEAK Fn14 block	LGR2 antag	LMP1 NFkB inh	EWS-Fli inh
Cc1cccc2c(C(=O)O)cc(-c3cccnc3)nc12	66*	-8	-3	14	4	2
Cc1nn(C)c(C)c1/C=N/NC(=O)CCn1cc([N+](=O)[O-])cn1	-5	12	3	13	4	72*
O=C1CC(=O)C(n2cncn2)C(c2ccc(Cl)cc2Cl)C1 (stereo not drawn)	/	-1	64*	/	-1	/
COc1cc(/C=N/N2C(C)CCCC2C)cc(Br)c1O (stereo not drawn)	0	-7	-21	33	3	-1
C[C@@H]1CN([C@H](C)CO)C(=O)c2cc(NC(=O)Nc3ccc(F)cc3)ccc2O[C@H]1CN(C)Cc1ccc(C(F)(F)F)cc1	68*	/	/	-1	/	8
COc1cccc(-c2ccc3c(c2)[C@@H]2[C@@H](CCN2C(=O)NC2CCCCC2)[C@@H](CO)N3C)c1	38	/	/	7	/	-2
C[C@H](O)C#Cc1ccc2c(c1)O[C@@H](CN(C)C(=O)CC1CC1)[C@H](C)CN([C@@H](C)CO)S2(=O)=O	/	/	/	2	/	0
COc1cc(OC)c(N(C)S(=O)(=O)c2cccc(C(=O)OCC(=O)N(C)C3CCCCC3)c2)cc1Cl	5	21	18	-9	2	1
O=C1N[C@@H](Cc2ccccc2)COC(=O)[C@H](Cc2ccc(F)cc2)C/C=C\C[C@H]1CC(=O)N(CCO)Cc1ccccc1	9	10	31	8	5	-2
N#Cc1nccnc1S(=O)(=O)c1cccs1	102*	/	/	47	/	16
C[C@@H]1CN([C@H](C)CO)C(=O)c2c(c3ccccc3n2C)-c2ccccc2CO[C@@H]1CN(C)Cc1ccc2c(c1)OCCN2C	18	/	/	13	/	14
Cc1cccc(C(=S)N2CCOCC2)n1	-1	-11	10	2	1	-2
Nc1ncnc2c1ncn2C1O[C@H](CO)[C@@H](O)[C@@H]1O (stereo partly drawn)	-7	-13	-10	-4	6	9
O=[N+]([O-])c1ccccc1OCCOCCOc1cccc2cccnc12	9	87*	75*	1	-8	-4
CCNC(=O)Nc1ccc2c(c1)C(=O)N(C)[C@@H]1CC[C@H](CC(=O)NCC3CC3)O[C@@H]1CO2	17	/	/	3	/	-5
Cc1ccc(C)c(N=Nc2ccc(O)c3ncccc23)c1	-7	78*	81*	52*	61*	/
CCCN(C)C[C@H]1OCCCC[C@@H](C)Oc2ccc(NC(=O)Nc3ccc(C(F)(F)F)cc3)cc2C(=O)N([C@H](C)CO)C[C@H]1C	82*	/	/	0	/	-5
CSc1nnc(NC(=O)c2ccc3c(c2)OCO3)s1	-98	71*	92*	67*	68*	62*
CCC(=O)N(C)C[C@@H]1Oc2ncc(C#Cc3ccccc3)cc2C(=O)N([C@@H](C)CO)C[C@@H]1C	/	/	/	13	/	-18
CCOC(=O)c1sc2ccccc2c1OC(=O)c1ccccc1OC	60*	32	45	-6	6	3
Cc1ccc(-c2nc(N)n(C(=O)c3cccnc3)n2)cc1	/	-50	-22	/	14	/
COc1ccc(-c2cn(-c3ccc(Br)cc3)c3[n+]2CCS3)cc1	65*	12	14	7	12	6
C[C@H]1CN([C@@H](C)CO)C(=O)c2cc(C#CCN(C)C)cnc2O[C@H]1CN(C)C(=O)NC1CCCCC1	-24	/	/	-10	/	3
CCNC(=O)c1cc2c(c(-c3cccc(-c4cccnc4)c3)n1)[C@H](CCO)N(S(C)(=O)=O)C2	40	11	28	1	/	55*
C[C@@H]1CN([C@@H](C)CO)S(=O)(=O)c2ccc(/C=C/c3ccccc3)cc2O[C@H]1CN(C)C(=O)c1ccccc1	71*	/	/	24	/	31
SMILES	PAX8 reporter	TROY NFkB inh	TWEAK Fn14 block	LGR2 antag	LMP1 NFkB inh	EWS-Fli inh
Cc1cc(C(=O)CSc2nc3ccccc3[nH]2)c(C)n1C	-142	-15	-10	/	-14	/
C[C@@H]1CN([C@H](C)CO)C(=O)c2cc(NC(=O)c3ccncc3)ccc2O[C@@H]1CN(C)C(=O)NC1CCCCC1	-11	/	/	23	/	-8
C[C@@H]1CN([C@H](C)CO)C(=O)c2cc(C#CC3CCCCC3)cnc2O[C@H]1CN(C)S(C)(=O)=O	-12	/	/	1	/	-35
CCN1C(=O)[C@@H]2[C@@H](c3ccc(-c4ccc(Cl)c(Cl)c4)c(OC)c3)N3CCC[C@@]3(C(=O)OC)[C@@H]2C1=O	70*	16	-1	12	5	4
CN(C)C(=O)c1ccc(-c2ccc([C@@H]3[C@H](CO)N4C(=O)CN(C(=O)C5CCCCC5)C[C@@H]34)cc2)cc1	8	/	/	-34	/	-15
COc1ccc(CN2C3CCCC2CC(NC(=O)Nc2ccccc2C)C3)cc1 (stereo not drawn)	8	13	62*	/	2	/
CCSc1nc2ccccc2n1C(=O)/C=C/c1ccc(OC)c(OC)c1	64*	39	100*	?	82*	/
CCCCc1c(-c2ccccc2OC)ncn1CCc1ccccc1OC	27	55*	17	41	/	35
COC(=O)CCC(=O)Nc1ccc(NC(=O)CCC(=O)OC)cc1	/	5	-1	9	6	/
C[C@H]1CCCCO[C@@H](CN(C)Cc2ccncc2)[C@@H](C)CN([C@@H](C)CO)C(=O)c2cc(NC(=O)Nc3ccc(C(F)(F)F)cc3)ccc2O1	81*	/	/	6	/	8
CC1CN(c2cc(=O)n(-c3ccccc3)c(=O)[nH]2)CC(C)O1 (stereo not drawn)	-13	-3	2	5	61*	-2
CC(=O)N(C)C[C@@H]1Oc2cc(-c3ccccc3F)ccc2S(=O)(=O)N([C@@H](C)CO)C[C@@H]1C	/	/	/	11	/	-5
C[C@@H]1CN([C@H](C)CO)C(=O)c2cc(NC(=O)C3CC3)ccc2O[C@H]1CN(C)Cc1ccccc1	2	/	/	16	/	10
CC(=O)NC12CC3CC(C1)CC(C(=O)OCC(=O)c1ccc4c(c1)OCCO4)(C3)C2	/	54*	58*	/	-26	/
CCC(=O)NC[C@@H]1[C@@H](c2ccc(C3=CCCC3)cc2)[C@@H](CO)N1C(C)=O	-7	/	/	13	/	-4
Cc1noc(C)c1S(=O)(=O)N(C)C[C@H]1OCCCC[C@H](C)Oc2ccc(NS(=O)(=O)c3cccs3)cc2C(=O)N([C@@H](C)CO)C[C@H]1C	-13	/	/	-5	/	-4
C/C(=N\Nc1ncc(Cl)cc1Cl)c1ccccn1	/	0	92*	/	85*	/
CCCN1[C@@H]2Cn3c(ccc(-c4ccccc4OC)c3=O)[C@H]1[C@@H](C(=O)NCc1ccccn1)[C@@H]2CO	/	/	/	7	/	2
